# Data taken from the supplement of paper PMC7380943.
# Structures can show the parent of a compound that is named as a salt. ± gives the standard deviation of the averaged measurements.
# Columns and labels:
# [1] = tested on: CLZ3 (HCA2 human fibroblast dual HR-NHEJ reporter); test: NHEJ repair efficiency (GFP+ cells) relative to control (log10 fold); higher = more non-homologous end joining; details: 5 µM; doxycycline 0.5 ug/mL
# [2] = tested on: CLZ3 (HCA2 human fibroblast dual HR-NHEJ reporter); test: HR repair efficiency (tdTomato+ cells) relative to control (log10 fold); higher = more homologous recombination; details: 5 µM; doxycycline 0.5 ug/mL
# 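Throughout, for HR repair efficiency (tdTomato+ cells) relative to control: compound given one day before doxycycline, which switches on I-SceI endonuclease expression to create double-strand breaks within the integrated reporter.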
# 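Throughout, for NHEJ repair efficiency (GFP+ cells) relative to control: compound given one day ahead of doxycycline, which switches on I-SceI endonuclease to cut the chromosomally integrated reporter and create DSBs.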
SMILES,NHEJ repair efficiency (log10) [1],HR repair efficiency (log10) [2]
COc1cc(/C=C/CO)ccc1O[C@@H]1O[C@H](CO)[C@@H](O)[C@H](O)[C@H]1O [Coniferin],0.0205,0.0767
CCOC(=O)/C=C/c1ccc(O)c(O)c1 [Ethyl Caffeate],0.0562,0.0777
C=C[C@H]1[C@H](O[C@@H]2O[C@H](CO)[C@@H](O)[C@H](O)[C@H]2O)OC=C(C(=O)OC)[C@H]1CC(=O)O [Secoxyloganin],0.0169,-0.19
CC1(C)CC[C@]2(C(=O)O[C@@H]3O[C@H](CO)[C@@H](O)[C@H](O)[C@H]3O)CC[C@]3(C)C(=CC[C@@H]4[C@@]5(C)CC[C@H](O[C@@H]6O[C@H](C(=O)O)[C@@H](O)[C@H](O)[C@H]6O[C@@H]6O[C@H](CO)[C@@H](O)[C@H](O)[C@H]6O)C(C)(C)[C@@H]5CC[C@]43C)[C@@H]2C1 [Chikusetsusaponin V],0.0351,0.0384
O=C(O)/C=C/c1ccccc1 [Cinnamic Acid],-0.0918,0.0721
O=c1c(O)cc([C@H]2Oc3cc(O)cc(O)c3C[C@H]2O)cc2c([C@H]3Oc4cc(O)cc(O)c4C[C@H]3O)cc(O)c(O)c12 [Theaflavin],0.0294,0.0415
CC[C@]12CCCN3CCc4c(n(c5ccccc45)[C@@](O)(C(=O)OC)C1)[C@@H]32 [Vincamine],0.104,0.0346
COc1cc(O)c(CC=C(C)C)c(O)c1C(=O)/C=C/c1ccc(O)cc1 [Xanthohumol],0.0812,0.0483
OC[C@H]1OC(O)[C@@H](O)[C@@H](O)[C@@H]1O (some centres not stated) [Mannose],0.0722,0.0481
Oc1cc(O)cc(/C=C/c2ccc(O)c(O)c2)c1 [Piceatannol],0.0759,0.0923
"Oc1cc(O)c2c(c1)OC(c1ccc(O)c(O)c1)C(O)C2 (single isomer, unassigned; (+)) [(+)-Catechin]",0.0406,-0.0449
COc1cc(/C=C/C(=O)O)ccc1O [Ferulaic Acid],-0.0555,-0.0235
O=C(O)c1ccccc1 [Benzoic Acid],-0.0219,0.137
O=C(O)C(O)Cc1ccc(O)c(O)c1 (configuration not stated) [Sodium Danshensu],-0.0204,0.0346
O=C(C=Cc1ccc(O)c(O)c1)O[C@@H]1C[C@@](O)(C(=O)O)C[C@@H](O)[C@@H]1O [5-Caffeoylquinic Acid],-0.0761,-0.0365
NCC(=O)O [Aminoacetic acid],0.185,0.151
CO[C@]1(CC[C@H](C)CO[C@@H]2O[C@H](CO)[C@@H](O)[C@H](O)[C@H]2O)O[C@H]2C[C@H]3[C@@H]4CC[C@@H]5C[C@@H](O[C@@H]6O[C@H](CO)[C@H](O)[C@H](O)[C@H]6O[C@@H]6O[C@H](CO)[C@@H](O)[C@H](O)[C@H]6O)CC[C@]5(C)[C@H]4CC[C@]3(C)[C@H]2[C@@H]1C [Anemarsaponin E],0.0103,-0.0664
O=C1c2ccccc2C(=O)c2c(O)c(O)cc(O)c21 [Purpurin],-0.0313,0.0725
O=C(O)C(O)c1ccccc1 (configuration not stated) [Mandelic Acid],0.0554,0.105
CC[C@@H]1[C@H]2CCCCN3[C@H]2[C@H](C[C@H]3[C@@H]2C[C@H](C)C(=O)O2)[C@@H]2[C@H]1OC(=O)[C@H]2C [Tuberostemonine],0.233,-0.0247
COc1cc2c(cc1OC)-c1cc3ccc4c(c3c[n+]1CC2)OCO4 [Epiberberine],-0.03,0.05
C=CC(C)(C)c1cc(/C=C/C(=O)c2ccc(O)cc2)c(OC)cc1O [Licochalcone A],-0.106,0.0473
CC(=O)OC(C)C(C)C(=O)OCC12C3CC(C)(C)[C@H](O[C@@H]1C[C@]1(C)C3=CCC3C4(C)CCC(O[C@@H]5O[C@H](C(=O)O)[C@@H](O[C@H]6O[C@H](CO)[C@@H](O)[C@H](O)[C@H]6O)[C@H](O)[C@H]5O[C@@H]5OC[C@@H](O)[C@H](O)[C@H]5O)[C@](C)(CO)C4CCC31C)C2O (some centres not stated) [Sodium Aescinate],0.101,0.0537
C[C@H]1[C@H](C)CC[C@]2(C(=O)O)CC[C@]3(C)C(=CC[C@@H]4[C@@]5(C)C[C@@H](O)[C@H](O)[C@@](C)(CO)[C@@H]5[C@H](O)C[C@]43C)[C@H]12 [Madecassic acid],0.0926,0.143
C[C@@H]1O[C@@H](Oc2cc(O)c3c(=O)c(O[C@@H]4O[C@@H](C)[C@H](O)[C@@H](O)[C@H]4O)c(-c4ccc(O)cc4)oc3c2)[C@H](O)[C@H](O)[C@H]1O [Kaempferitrin],0.0262,0.0294
CCOC(=O)c1cc(O)c(O)c(O)c1 [Gallic Acid Ethyl Ester],0.018,0.00694

SMILES,NHEJ repair efficiency (log10) [1],HR repair efficiency (log10) [2]
CC1(C)[C@@H](O)CC[C@]2(C)[C@H]3CC=C4[C@@H]5C[C@@]6(C)C[C@H](OC6=O)[C@]5(C)CC[C@@]4(C)[C@]3(C)CC[C@@H]12 [Wilforlide A],-0.137,0.00171
CC1(C)CC[C@]2(C(=O)O[C@@H]3O[C@H](CO)[C@@H](O)[C@H](O)[C@H]3O)CC[C@]3(C)C(=CC[C@@H]4[C@@]5(C)CC[C@H](O[C@@H]6O[C@H](C(=O)O)[C@@H](O)[C@H](O)[C@H]6O[C@@H]6O[C@H](CO)[C@@H](O)[C@H](O)[C@H]6O)C(C)(C)[C@@H]5CC[C@]43C)[C@@H]2C1 [Ginsenoside Ro],0.13,0.3
O=c1c(O[C@@H]2O[C@H](CO)[C@@H](O)[C@H](O)[C@H]2O)c(-c2ccc(O)c(O)c2)oc2cc(O)cc(O)c12 [Isoquercitrin],-0.0426,0.0777
O=C(O)C1=C[C@@H](O)[C@@H](O)[C@H](O)C1 [Shikimic Acid],0.128,0.17
C[C@@H]1CC[C@@]2(OC1)O[C@H]1C[C@H]3[C@@H]4CC=C5C[C@@H](O[C@@H]6O[C@H](CO)[C@@H](O)[C@H](O)[C@H]6O)CC[C@]5(C)[C@H]4CC[C@]3(C)[C@H]1[C@@H]2C [Diosgenin glucoside],-0.0975,0.0102
"O=C(/C=C/c1ccc(O)c(O)c1)OC1CC(OC(=O)/C=C/c2ccc(O)c(O)c2)(C(=O)O)CC(O)C1O (configuration not stated) [1,3-Dicaffeoylquinic Acid]",0.0818,-0.0122
C[C@H](CC(=O)C[C@@H](C)[C@H]1C[C@H](O)[C@@]2(C)C3=C(C(=O)C[C@]12C)[C@@]1(C)CCC(=O)C(C)(C)[C@@H]1C[C@@H]3O)C(=O)O [Ganoderic Acid A],0.0922,0.159
Cc1c(O)cc2c(c1O)C(=O)c1ccc(O)c(O)c1C2=O [3-Hydroxymorindone],-0.105,0.0716
C=C1CC[C@@H]2[C@](C)(CO)[C@H](O)CC[C@@]2(C)[C@H]1C/C=C1\C=COC1=O [Dehydroandrographolide],0.015,0.116
C=C1C[C@@]23CC[C@H]4[C@@](C)(CCC[C@@]4(C)C(=O)O[C@@H]4O[C@H](CO)[C@@H](O)[C@H](O)[C@H]4O)[C@@H]2CC[C@]1(O[C@@H]1O[C@H](CO)[C@@H](O)[C@H](O)[C@H]1O)C3 [Rubusoside],0.0726,0.0779
O=C(O)c1cc(O)c2c(c1)[C@H]([C@H]1c3cc(CO)cc(O)c3C(=O)c3c(O[C@@H]4O[C@H](CO)[C@@H](O)[C@H](O)[C@H]4O)cccc31)c1cccc(O[C@@H]3O[C@H](CO)[C@@H](O)[C@H](O)[C@H]3O)c1C2=O [Sennoside C],-0.0248,0.148
CC(C)=C1CC[C@@H](C)CC1=O [Pulegone],0.114,-0.0589
C=C(C)[C@H](CC=C(C)C)Cc1c(O)cc(OC)c2c1O[C@H](c1ccc(O)cc1O)CC2=O [Kurarinone],0.0108,0.0158
CC(C)=CCOc1c2ccoc2cc2oc(=O)ccc12 [Isoimperatorin],-0.032 ± 0.014,0.0188 ± 0.0059
COc1cc2c(cc1OC)-c1cc3ccc(OC)c(OC)c3c[n+]1CC2 [Palmatine hydrochloride],0.0374,0.0612
Cc1ccc(C(C)C)cc1 [p-Cymene],0.065,0.196
CCCOC(=O)c1cc(O)c(O)c(O)c1 [Propyl gallate],-0.0069,0.0457
COc1cc2ccc(=O)oc2cc1O [Scopoletin],-0.0239,-0.177
C=C(C(=O)O)[C@@H]1CC[C@@H](C)[C@@H]2CCC(C)=C[C@@H]21 [Artemisinic acid],0.0135,0.116
CCCCCCCCCC(=O)CC(O)S(=O)(=O)O (configuration not stated) [Sodium Houttuyfonate],0.024,0.102
O=c1cc(-c2ccc(O)cc2)oc2cc(O[C@@H]3O[C@H](CO)[C@@H](O)[C@H](O)[C@H]3O[C@@H]3OC[C@](O)(CO)[C@H]3O)cc(O)c12 [Apiin],0.142,0.321
O=C(O)c1cc(O)c2c(c1)[C@H]([C@H]1c3cc(C(=O)O)cc(O)c3C(=O)c3c(O[C@@H]4O[C@H](CO)[C@@H](O)[C@H](O)[C@H]4O)cccc31)c1cccc(O[C@@H]3O[C@H](CO)[C@@H](O)[C@H](O)[C@H]3O)c1C2=O [Sennoside A],0.0438,0.131
O=C(O)CCC(=O)O [Succinic acid],0.006,0.102
O=c1cc(-c2ccc(O[C@@H]3O[C@H](CO)[C@@H](O)[C@H](O)[C@H]3O)cc2)oc2cc(O)c([C@@H]3O[C@H](CO)[C@@H](O)[C@H](O)[C@H]3O[C@@H]3OC[C@H](O)[C@H](O)[C@H]3O)c(O)c12 [Vaccarin],-0.0315,-0.086
C=C(C)[C@@H]1CC[C@]2(C(=O)O)CC[C@]3(C)[C@H](CC[C@@H]4[C@@]5(C)CCC(=O)C(C)(C)[C@@H]5CC[C@]43C)[C@@H]12 [Liquidambaric Acid],-0.0687,0.0487
